The supplement of paper PMC8975748
Structures can show the parent of a compound that is named as a salt. ± gives the standard deviation of the averaged measurements.

Legend:
[1] = tested on: Saccharomyces cerevisiae BY4741 SeMeCo community; assay: mean cell size (pixel area) (pixels); higher = larger cells; conditions: 10 µM; 24 h; SM minimal medium
In short: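 A fluorescent Saccharomyces cerevisiae BY4741 community carrying four plasmids was used, with each plasmid complementing one auxotrophy and bearing a fluorescent marker. An overnight preculture at OD600 = 1.0 was diluted to OD600 = 0.3, and 70 µl went into 384-well plates acoustically predosed with drug (final 10 µM) in SM medium for 24 h. After paraformaldehyde fixation, cells were imaged by automated confocal microscopy and analysed in Harmony, giving the mean cell pixel area per well. Each value is the average of 3 replicates. Same SeMeCo high-content imaging drug screen: Selleck FDA-approved drugs at 10 µM, 24 h in SM medium, 384-well plates, 3 replicates.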

[2] = tested on: Saccharomyces cerevisiae BY4741 SeMeCo community; assay: z-score of prototroph abundance vs DMSO median; higher = larger share of this subpopulation than in DMSO controls; conditions: 10 µM; 24 h; SM minimal medium; subpopulation (auxotrophy): Prototroph
In short: (§1)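 A community of Saccharomyces cerevisiae BY4741 was built from four plasmids that each restored one auxotrophy and encoded a distinct fluorescent protein. Pre-grown overnight to OD600 1.0 and diluted to 0.3, it was dispensed at 70 µl into 384-well plates acoustically predosed with library drugs for a final 10 µM, and grown 24 h in minimal SM medium. Cells were then paraformaldehyde-fixed and imaged by automated confocal microscopy. Thresholds and autofluorescence correction came from single-auxotroph fluorescent strains, and each subpopulation's abundance was scored as a z-score relative to the vehicle-well median.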

[3] = tested on: Saccharomyces cerevisiae BY4741 SeMeCo community; assay: z-score of subpopulation abundance vs DMSO median, subpopulation auxotrophic for L; higher = larger share of this subpopulation than in DMSO controls; conditions: 10 µM; 24 h; SM minimal medium; subpopulation (auxotrophy): L
In short: as §1

[4] = tested on: Saccharomyces cerevisiae BY4741 SeMeCo community; assay: z-score of subpopulation abundance vs DMSO median, subpopulation auxotrophic for U; higher = larger share of this subpopulation than in DMSO controls; conditions: 10 µM; 24 h; SM minimal medium; subpopulation (auxotrophy): U
In short: as §1

[5] = tested on: Saccharomyces cerevisiae BY4741 SeMeCo community; assay: z-score of subpopulation abundance vs DMSO median, subpopulation auxotrophic for H; higher = larger share of this subpopulation than in DMSO controls; conditions: 10 µM; 24 h; SM minimal medium; subpopulation (auxotrophy): H
In short: as §1

[6] = tested on: Saccharomyces cerevisiae BY4741 SeMeCo community; assay: z-score of subpopulation abundance vs DMSO median, subpopulation auxotrophic for LU; higher = larger share of this subpopulation than in DMSO controls; conditions: 10 µM; 24 h; SM minimal medium; subpopulation (auxotrophy): LU
In short: as §1

[7] = tested on: Saccharomyces cerevisiae BY4741 SeMeCo community; assay: z-score of subpopulation abundance vs DMSO median, subpopulation auxotrophic for LM; higher = larger share of this subpopulation than in DMSO controls; conditions: 10 µM; 24 h; SM minimal medium; subpopulation (auxotrophy): LM
In short: as §1

[8] = tested on: Saccharomyces cerevisiae BY4741 SeMeCo community; assay: z-score of subpopulation abundance vs DMSO median, subpopulation auxotrophic for HM; higher = larger share of this subpopulation than in DMSO controls; conditions: 10 µM; 24 h; SM minimal medium; subpopulation (auxotrophy): HM
In short: as §1

[9] = tested on: Saccharomyces cerevisiae BY4741 SeMeCo community; assay: z-score of subpopulation abundance vs DMSO median, subpopulation auxotrophic for HU; higher = larger share of this subpopulation than in DMSO controls; conditions: 10 µM; 24 h; SM minimal medium; subpopulation (auxotrophy): HU
In short: as §1

[10] = tested on: Saccharomyces cerevisiae BY4741 SeMeCo community; assay: z-score of subpopulation abundance vs DMSO median, subpopulation auxotrophic for UM; higher = larger share of this subpopulation than in DMSO controls; conditions: 10 µM; 24 h; SM minimal medium; subpopulation (auxotrophy): UM
In short: as §1

[11] = tested on: Saccharomyces cerevisiae BY4741 SeMeCo community; assay: z-score of subpopulation abundance vs DMSO median, subpopulation auxotrophic for HL; higher = larger share of this subpopulation than in DMSO controls; conditions: 10 µM; 24 h; SM minimal medium; subpopulation (auxotrophy): HL
In short: as §1

[12] = tested on: Saccharomyces cerevisiae BY4741 SeMeCo community; assay: z-score of subpopulation abundance vs DMSO median, subpopulation auxotrophic for HLU; higher = larger share of this subpopulation than in DMSO controls; conditions: 10 µM; 24 h; SM minimal medium; subpopulation (auxotrophy): HLU
In short: as §1

[13] = tested on: Saccharomyces cerevisiae BY4741 SeMeCo community; assay: z-score of subpopulation abundance vs DMSO median, subpopulation auxotrophic for LUM; higher = larger share of this subpopulation than in DMSO controls; conditions: 10 µM; 24 h; SM minimal medium; subpopulation (auxotrophy): LUM
In short: as §1

[14] = tested on: Saccharomyces cerevisiae BY4741 SeMeCo community; assay: z-score of subpopulation abundance vs DMSO median, subpopulation auxotrophic for HLUM; higher = larger share of this subpopulation than in DMSO controls; conditions: 10 µM; 24 h; SM minimal medium; subpopulation (auxotrophy): HLUM
In short: as §1

[15] = tested on: Saccharomyces cerevisiae BY4741 SeMeCo community; assay: z-score of subpopulation abundance vs DMSO median, subpopulation auxotrophic for HLM; higher = larger share of this subpopulation than in DMSO controls; conditions: 10 µM; 24 h; SM minimal medium; subpopulation (auxotrophy): HLM
In short: as §1

[16] = tested on: Saccharomyces cerevisiae BY4741 SeMeCo community; assay: z-score of subpopulation abundance vs DMSO median, subpopulation auxotrophic for HUM; higher = larger share of this subpopulation than in DMSO controls; conditions: 10 µM; 24 h; SM minimal medium; subpopulation (auxotrophy): HUM
In short: as §1

SMILES | mean cell size [1] | z-score of prototroph abundance [2] | z-score of subpopulation abundance [3] | z-score of subpopulation abundance [4] | z-score of subpopulation abundance [5] | z-score of subpopulation abundance [6] | z-score of subpopulation abundance [7] | z-score of subpopulation abundance [8] | z-score of subpopulation abundance [9] | z-score of subpopulation abundance [10] | z-score of subpopulation abundance [11] | z-score of subpopulation abundance [12] | z-score of subpopulation abundance [13] | z-score of subpopulation abundance [14] | z-score of subpopulation abundance [15] | z-score of subpopulation abundance [16]
CCN(CC)CCNC(=O)c1cc(Cl)c(N)cc1OC [Metoclopramide] | 12 ± 0.25 | -1.14 | -0.22 | 1.49 | -0.88 | 0.6 | 0.08 | 0.05 | 1.02 | 1.28 | -0.39 | 1.27 | 1.17 | 1.06 |  | 
CCn1cc(C(=O)O)c(=O)c2cc(F)c(N3CCN(C)CC3)cc21 [Pefloxacin Mesylate Dihydrate] | 12.7 ± 0.14 | -0.64 | -0.36 | 0.5 | 0.39 |  | -0.32 | 0.71 | 0.28 | 0.05 |  | 0.03 | -0.46 | -0.42 | 0.88 | -0.06
CC(C)c1c(C(=O)Nc2ccccc2)c(-c2ccccc2)c(-c2ccc(F)cc2)n1CC[C@@H](O)C[C@@H](O)CC(=O)O [Atorvastatin Calcium] | 12 ± 0.14 |  | 0.91 | 0.01 | 7.9 | 2.65 | 2.22 | 9.85 | 7.9 | 4.62 | 6.43 | 8.01 | 4.29 | 4.28 |  | 7.67
CC(C)NNC(=O)c1ccncc1 [Iproniazid] | 12.4 ± 0.22 |  | -0.39 | 1.2 | 0.01 | 1.04 |  |  | 0.46 | 0.66 | -0.1 | 0.8 | 0.03 | 0.07 |  | 0.2
CO[C@@H]1[C@H](OC(=O)/C=C/C=C/C=C/C=C/C(=O)O)CC[C@]2(CO2)[C@H]1[C@@]1(C)O[C@@H]1CC=C(C)C [Fumagillin] | 12.24 ± 0.059 | -1.67 |  | 0.58 |  | 1.51 | 2.31 | 1.85 | 1.17 |  | 1.92 | 2.31 | 2.33 | 1.71 | 1.1 | 
CN[C@@H]1[C@@H](O)[C@@H](O[C@@H]2[C@@H](O)[C@H](O[C@H]3OC(CN)=CC[C@H]3N)[C@@H](N)C[C@H]2N)OC[C@]1(C)O [Sisomicin sulfate] | 12.12 ± 0.053 | -0.71 |  | 0.55 | -0.72 | 0.28 | 1.22 | 0.61 | 0.07 | 0.74 | 0.51 | 0.06 | 1.13 | 2.37 |  | 0.52
Oc1c(Cl)cc(Cl)cc1Sc1cc(Cl)cc(Cl)c1O [Bithionol] | 12.4 ± 0.28 | -1.81 | -1.47 | 1.53 | 6 |  | -1.62 | -0.03 | 5.87 | -0.68 | 3.98 | 2.39 | 2.62 | 2.92 | 4.37 | 3.51
CN1CCC[C@@H]1Cc1c[nH]c2ccc(CCS(=O)(=O)c3ccccc3)cc12 [Eletriptan HBr] |  | 0.55 |  | -0.94 | 0.1 | -1.12 | 0.75 | 0.08 | -1.27 |  |  | -0.54 | -1.48 | -0.74 |  | -0.47
